Experiment [1] concerns the target T1, Serine/threonine-protein kinase TBK1 (Homo sapiens) (UniProt Q9UHD2).
T1 sequence (whole entry): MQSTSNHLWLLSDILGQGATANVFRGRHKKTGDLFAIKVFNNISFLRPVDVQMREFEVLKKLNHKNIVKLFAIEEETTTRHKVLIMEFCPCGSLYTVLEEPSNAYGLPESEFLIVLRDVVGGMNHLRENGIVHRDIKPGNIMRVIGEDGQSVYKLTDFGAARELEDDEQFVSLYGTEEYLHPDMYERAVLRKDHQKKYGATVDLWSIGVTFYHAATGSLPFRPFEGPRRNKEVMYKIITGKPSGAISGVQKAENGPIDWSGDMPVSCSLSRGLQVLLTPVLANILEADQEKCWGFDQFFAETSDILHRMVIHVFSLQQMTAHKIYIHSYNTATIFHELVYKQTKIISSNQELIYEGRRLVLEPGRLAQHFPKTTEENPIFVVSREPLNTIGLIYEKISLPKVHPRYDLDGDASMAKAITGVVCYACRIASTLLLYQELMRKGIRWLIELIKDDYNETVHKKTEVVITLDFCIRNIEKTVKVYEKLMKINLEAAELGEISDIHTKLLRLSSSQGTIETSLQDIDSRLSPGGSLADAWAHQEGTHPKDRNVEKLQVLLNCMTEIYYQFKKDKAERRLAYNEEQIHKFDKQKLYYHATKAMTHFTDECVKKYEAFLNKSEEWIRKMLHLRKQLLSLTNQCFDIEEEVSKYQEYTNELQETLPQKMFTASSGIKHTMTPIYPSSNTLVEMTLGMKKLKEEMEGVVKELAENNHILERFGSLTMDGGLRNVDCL
The settings on record: at 1 µM.

Experiment [2] concerns the target T1, Serine/threonine-protein kinase TBK1 (Homo sapiens). The conditions noted are these: at 10 µM.
In experiment [3] the target is T2, TGF-beta receptor type-1 (Homo sapiens) (UniProt P36897).
T2 sequence (whole entry): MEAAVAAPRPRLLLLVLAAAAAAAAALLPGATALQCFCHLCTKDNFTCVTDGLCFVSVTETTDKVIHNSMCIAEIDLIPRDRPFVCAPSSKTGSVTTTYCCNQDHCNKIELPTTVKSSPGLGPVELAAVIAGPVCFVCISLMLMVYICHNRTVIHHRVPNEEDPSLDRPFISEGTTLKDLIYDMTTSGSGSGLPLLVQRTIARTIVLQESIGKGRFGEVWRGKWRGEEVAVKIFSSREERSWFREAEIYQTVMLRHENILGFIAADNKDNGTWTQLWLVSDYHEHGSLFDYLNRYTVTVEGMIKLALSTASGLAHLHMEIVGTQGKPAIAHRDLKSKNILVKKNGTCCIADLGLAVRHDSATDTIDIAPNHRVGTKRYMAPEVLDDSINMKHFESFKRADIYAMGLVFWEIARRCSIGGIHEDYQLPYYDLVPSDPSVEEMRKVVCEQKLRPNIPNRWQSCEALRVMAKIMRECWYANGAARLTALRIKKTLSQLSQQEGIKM
The settings on record: at 1 µM.

In experiment [4] the target is T2, TGF-beta receptor type-1 (Homo sapiens). The settings on record: at 10 µM.
Experiment [5] addresses Insulin-like growth factor 1 receptor (Homo sapiens) (UniProt P08069). The settings on record: at 1 µM.
For experiment [6] the target is unchanged. The settings on record: at 10 µM.
In experiment [7] the target is T3, Inhibitor of nuclear factor kappa-B kinase subunit alpha (Homo sapiens) (UniProt O15111).
T3 sequence (whole entry): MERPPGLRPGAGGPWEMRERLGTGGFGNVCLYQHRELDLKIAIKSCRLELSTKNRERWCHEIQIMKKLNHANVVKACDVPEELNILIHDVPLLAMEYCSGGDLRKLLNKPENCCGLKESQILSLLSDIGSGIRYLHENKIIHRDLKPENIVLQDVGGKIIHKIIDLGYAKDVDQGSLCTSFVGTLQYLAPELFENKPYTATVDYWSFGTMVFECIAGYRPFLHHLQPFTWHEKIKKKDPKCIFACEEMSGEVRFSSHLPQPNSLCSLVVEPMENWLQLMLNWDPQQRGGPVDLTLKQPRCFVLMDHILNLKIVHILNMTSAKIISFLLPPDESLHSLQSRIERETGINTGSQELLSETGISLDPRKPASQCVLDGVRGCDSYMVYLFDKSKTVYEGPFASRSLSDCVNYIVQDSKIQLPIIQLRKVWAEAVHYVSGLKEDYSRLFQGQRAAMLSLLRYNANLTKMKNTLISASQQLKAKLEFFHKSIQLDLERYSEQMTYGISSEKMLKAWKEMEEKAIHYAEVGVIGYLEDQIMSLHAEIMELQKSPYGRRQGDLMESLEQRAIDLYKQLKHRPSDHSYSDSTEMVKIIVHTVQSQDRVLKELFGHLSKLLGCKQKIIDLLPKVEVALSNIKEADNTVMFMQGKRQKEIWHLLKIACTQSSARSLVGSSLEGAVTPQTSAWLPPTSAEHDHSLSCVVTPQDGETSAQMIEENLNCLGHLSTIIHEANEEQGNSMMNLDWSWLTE
The settings on record: at 1 µM.

The target in experiment [8] is T3, Inhibitor of nuclear factor kappa-B kinase subunit alpha (Homo sapiens). The settings on record: at 10 µM.
Experiment [9] concerns the target T4, Inhibitor of nuclear factor kappa-B kinase subunit beta (Homo sapiens) (UniProt O14920).
T4 sequence (whole entry): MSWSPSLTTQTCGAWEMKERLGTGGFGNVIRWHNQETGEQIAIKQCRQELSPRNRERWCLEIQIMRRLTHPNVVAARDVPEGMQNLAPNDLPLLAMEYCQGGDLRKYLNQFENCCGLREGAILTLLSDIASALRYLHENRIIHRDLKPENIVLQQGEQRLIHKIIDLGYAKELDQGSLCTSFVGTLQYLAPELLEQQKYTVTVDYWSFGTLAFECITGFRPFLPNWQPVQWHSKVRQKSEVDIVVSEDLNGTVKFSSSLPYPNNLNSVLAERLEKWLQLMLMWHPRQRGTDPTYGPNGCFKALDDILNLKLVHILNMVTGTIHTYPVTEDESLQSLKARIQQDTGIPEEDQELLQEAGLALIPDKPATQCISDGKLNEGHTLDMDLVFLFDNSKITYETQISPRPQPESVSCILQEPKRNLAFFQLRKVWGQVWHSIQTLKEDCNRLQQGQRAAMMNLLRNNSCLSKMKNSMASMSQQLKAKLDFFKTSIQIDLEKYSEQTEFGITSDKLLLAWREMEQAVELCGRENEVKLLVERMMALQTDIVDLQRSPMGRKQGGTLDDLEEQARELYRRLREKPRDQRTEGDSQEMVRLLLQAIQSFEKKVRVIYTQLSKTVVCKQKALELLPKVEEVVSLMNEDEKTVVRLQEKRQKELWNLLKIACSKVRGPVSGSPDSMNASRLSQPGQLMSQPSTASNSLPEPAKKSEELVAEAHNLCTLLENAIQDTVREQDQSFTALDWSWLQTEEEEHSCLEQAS
The settings on record: at 10 µM.

The target of experiment [10] is Insulin receptor (Homo sapiens) (UniProt P06213). The conditions noted are these: at 1 µM.
Insulin receptor (Homo sapiens), sequence (P06213 28-758 limits assumed): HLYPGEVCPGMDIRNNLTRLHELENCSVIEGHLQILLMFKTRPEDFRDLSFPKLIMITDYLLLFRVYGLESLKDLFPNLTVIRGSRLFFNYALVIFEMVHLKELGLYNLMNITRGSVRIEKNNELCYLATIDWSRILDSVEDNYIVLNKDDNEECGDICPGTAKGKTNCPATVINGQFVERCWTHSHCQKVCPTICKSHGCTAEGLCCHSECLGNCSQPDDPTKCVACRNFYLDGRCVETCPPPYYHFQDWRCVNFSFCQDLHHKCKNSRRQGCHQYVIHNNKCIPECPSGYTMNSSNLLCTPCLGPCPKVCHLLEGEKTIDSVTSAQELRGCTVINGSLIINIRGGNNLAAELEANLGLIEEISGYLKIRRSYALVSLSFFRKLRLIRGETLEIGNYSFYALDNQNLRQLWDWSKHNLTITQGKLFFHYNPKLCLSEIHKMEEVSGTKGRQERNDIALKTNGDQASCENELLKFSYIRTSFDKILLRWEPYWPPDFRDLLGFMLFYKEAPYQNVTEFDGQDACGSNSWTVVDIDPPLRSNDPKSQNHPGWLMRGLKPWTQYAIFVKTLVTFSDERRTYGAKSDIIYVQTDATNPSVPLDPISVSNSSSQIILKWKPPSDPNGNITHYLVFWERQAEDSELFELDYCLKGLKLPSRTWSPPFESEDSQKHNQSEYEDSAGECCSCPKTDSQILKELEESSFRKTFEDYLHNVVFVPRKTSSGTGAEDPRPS
Insulin receptor (Homo sapiens), sequence (P06213 763-1382 limits assumed): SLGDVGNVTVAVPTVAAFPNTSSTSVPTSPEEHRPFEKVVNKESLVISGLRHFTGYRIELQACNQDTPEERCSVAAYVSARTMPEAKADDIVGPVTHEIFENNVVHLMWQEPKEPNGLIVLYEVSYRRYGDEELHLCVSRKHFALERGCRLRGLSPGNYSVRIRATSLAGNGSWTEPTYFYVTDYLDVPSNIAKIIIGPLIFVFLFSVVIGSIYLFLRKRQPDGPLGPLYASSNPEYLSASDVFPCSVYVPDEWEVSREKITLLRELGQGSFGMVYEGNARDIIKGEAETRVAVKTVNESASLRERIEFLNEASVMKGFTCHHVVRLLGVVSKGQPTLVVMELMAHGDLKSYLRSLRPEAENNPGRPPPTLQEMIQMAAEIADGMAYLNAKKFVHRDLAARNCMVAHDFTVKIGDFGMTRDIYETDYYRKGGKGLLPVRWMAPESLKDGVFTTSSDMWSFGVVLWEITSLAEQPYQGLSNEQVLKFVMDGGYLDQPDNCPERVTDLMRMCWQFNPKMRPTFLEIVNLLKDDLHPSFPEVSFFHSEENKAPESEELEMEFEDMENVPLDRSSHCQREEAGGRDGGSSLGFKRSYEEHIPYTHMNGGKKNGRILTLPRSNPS

Insulin-like growth factor 1 receptor (Homo sapiens), sequence (P08069 31-736 limits assumed): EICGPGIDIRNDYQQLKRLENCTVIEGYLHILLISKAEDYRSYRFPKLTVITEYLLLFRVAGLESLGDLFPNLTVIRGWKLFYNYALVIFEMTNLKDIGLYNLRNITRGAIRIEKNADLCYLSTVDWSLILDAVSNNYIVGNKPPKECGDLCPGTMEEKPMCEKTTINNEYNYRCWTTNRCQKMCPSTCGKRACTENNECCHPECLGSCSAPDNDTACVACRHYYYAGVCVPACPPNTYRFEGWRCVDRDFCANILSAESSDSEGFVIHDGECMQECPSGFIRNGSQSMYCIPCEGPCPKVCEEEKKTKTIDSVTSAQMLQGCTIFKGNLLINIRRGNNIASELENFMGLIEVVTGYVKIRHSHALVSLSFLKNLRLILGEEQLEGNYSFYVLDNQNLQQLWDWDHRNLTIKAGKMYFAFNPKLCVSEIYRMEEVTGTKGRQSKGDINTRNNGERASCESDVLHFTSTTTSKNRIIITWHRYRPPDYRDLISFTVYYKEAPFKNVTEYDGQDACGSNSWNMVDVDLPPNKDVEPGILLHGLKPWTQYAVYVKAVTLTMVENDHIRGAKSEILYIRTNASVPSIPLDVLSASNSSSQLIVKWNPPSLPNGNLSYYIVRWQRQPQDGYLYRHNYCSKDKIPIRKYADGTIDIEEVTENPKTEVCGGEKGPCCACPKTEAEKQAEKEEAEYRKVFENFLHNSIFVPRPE
Insulin-like growth factor 1 receptor (Homo sapiens), sequence (P08069 741-1367 limits assumed): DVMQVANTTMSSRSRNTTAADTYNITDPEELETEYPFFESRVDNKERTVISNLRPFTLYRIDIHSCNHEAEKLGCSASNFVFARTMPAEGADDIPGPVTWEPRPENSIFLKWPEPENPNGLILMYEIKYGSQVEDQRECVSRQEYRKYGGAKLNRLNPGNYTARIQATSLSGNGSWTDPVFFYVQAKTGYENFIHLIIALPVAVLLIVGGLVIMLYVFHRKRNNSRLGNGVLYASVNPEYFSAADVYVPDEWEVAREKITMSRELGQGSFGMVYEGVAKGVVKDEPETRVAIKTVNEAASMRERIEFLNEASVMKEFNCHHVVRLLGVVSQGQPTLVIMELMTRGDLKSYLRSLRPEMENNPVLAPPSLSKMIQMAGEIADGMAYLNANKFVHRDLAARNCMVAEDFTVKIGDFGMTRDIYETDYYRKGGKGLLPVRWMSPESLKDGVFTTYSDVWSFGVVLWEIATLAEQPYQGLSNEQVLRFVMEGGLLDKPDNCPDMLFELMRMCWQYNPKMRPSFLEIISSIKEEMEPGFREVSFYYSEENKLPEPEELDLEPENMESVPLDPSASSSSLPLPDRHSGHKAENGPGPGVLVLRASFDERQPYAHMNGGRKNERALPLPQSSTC

One may read the residual activity as the signal under treatment as a percentage of the control signal. Turning to `CCCC(=O)Oc1ccc2[nH]c(C(=O)c3cc4ccccc4[nH]3)cc2c1`, the residual activity turned out to be 63% in [1]; 59% in experiment [2]; 79% in experiment [3]; 93% in experiment [4]; 93% in experiment [5]; 90% in experiment [6]. The residual activity in [7] stood at 104%; in experiment [8], 100%; in experiment [9], 93%; in experiment [10], 107%.

The values above are taken from ChEMBL document CHEMBL2218924, “A broad activity screen in support of a chemogenomic map for kinase signalling research and drug discovery” (Biochem J, 2013).
